Results reported in PMC6602471.
The full ranking holds about 1,300 sequences; the median of “log fluorescence intensity” is about 8.9, and the highest 2% start at about 13. Many of the other results were omitted from the sample, so the highest values are more common in it than they were.

biological target: T1, ELK1 (Homo sapiens, UniProt P19419 1-428); experiment: custom PBM; custom protein-binding microarray; buffer, salt, pH and temperature not stated; high values mean tight binding; conditions: dsDNA, one strand shown
T1 sequence: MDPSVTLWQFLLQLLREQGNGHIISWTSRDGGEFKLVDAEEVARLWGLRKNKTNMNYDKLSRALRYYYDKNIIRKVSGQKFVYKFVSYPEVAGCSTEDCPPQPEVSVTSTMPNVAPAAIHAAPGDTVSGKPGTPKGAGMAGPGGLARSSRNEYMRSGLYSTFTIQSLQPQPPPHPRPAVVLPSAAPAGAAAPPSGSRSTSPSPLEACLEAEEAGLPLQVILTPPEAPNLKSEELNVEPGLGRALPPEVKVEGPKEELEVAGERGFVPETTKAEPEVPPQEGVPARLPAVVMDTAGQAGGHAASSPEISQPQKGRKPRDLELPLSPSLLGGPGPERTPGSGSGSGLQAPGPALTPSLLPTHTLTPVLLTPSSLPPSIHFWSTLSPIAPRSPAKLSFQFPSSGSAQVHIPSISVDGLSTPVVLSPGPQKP

| Sequence | binding signal |
| --- | --- |
| CGGAAGTGTCATAAACGTCGGATATCCGGTTCTTCTGTCTTGATTCGCTTGACGCTGCTG | 12.1 log fluorescence intensity |
| GGAAAAAGGCCCAGGGTAACACCGCAAGTGGGCTTAGTCTTGATTCGCTTGACGCTGCTG | 8.91 log fluorescence intensity |
| TCCGGTTACCAGCTCCACCCACTTCAGGCCTTGTAGGTCTTGATTCGCTTGACGCTGCTG | 8.91 log fluorescence intensity |
| CGGAAGTGTCGTAAACGTCGGATATCCGCTTCTTCTGTCTTGATTCGCTTGACGCTGCTG | 11.5 log fluorescence intensity |
| TAAGGGGAAGACGGTTGTGGTAGTTCCGGGTATTAAGTCTTGATTCGCTTGACGCTGCTG | 11.3 log fluorescence intensity |
| TAAAGGGACGACGGTTGTGGTAGTTCCGGGTATTAAGTCTTGATTCGCTTGACGCTGCTG | 11.3 log fluorescence intensity |
| CGGAAGTATCGTAAACGTCGGATATCCGGTTCTTCTGTCTTGATTCGCTTGACGCTGCTG | 12 log fluorescence intensity |
| TAAAGGGAAGACGGTTGTGGTTGTTCCGGGTATTAAGTCTTGATTCGCTTGACGCTGCTG | 10.5 log fluorescence intensity |
| TACTGACTTATATATGCGAATGCACATGAATAGAACGTCTTGATTCGCTTGACGCTGCTG | 8.92 log fluorescence intensity |
| CGGAAGTGTCGTAAACGCCGGATATCCGGTTCTTCTGTCTTGATTCGCTTGACGCTGCTG | 13.3 log fluorescence intensity |
| TACTGACTTATATATGCGAATGCACATGATTAGACCGTCTTGATTCGCTTGACGCTGCTG | 9 log fluorescence intensity |
| TCCAGCTACCAGCTCCACCCACTTCAGGCCTTGTAGGTCTTGATTCGCTTGACGCTGCTG | 8.99 log fluorescence intensity |
| CAGTATAGGACTTCTTCCCTGAAGCAATTGATAACCGTCTTGATTCGCTTGACGCTGCTG | 8.93 log fluorescence intensity |
| CGGGAGTGTCGTAAACGTCGGATATCCGGTTCTTCTGTCTTGATTCGCTTGACGCTGCTG | 12.1 log fluorescence intensity |
| TAAAGGGAAGACGGTTGTGGTAGTTCCGGGGATTAAGTCTTGATTCGCTTGACGCTGCTG | 10.9 log fluorescence intensity |
| CACAATTTTTACAGTAATGTAGTACGCGTAACTCCTGTCTTGATTCGCTTGACGCTGCTG | 9.01 log fluorescence intensity |
| CGCAAGTGTCGTAAACGTCGGATATCCGGTTCTTCTGTCTTGATTCGCTTGACGCTGCTG | 12.6 log fluorescence intensity |
| CTGGGACATGACCCAACTCTGCCACGTGGGTCGTTTGTCTTGATTCGCTTGACGCTGCTG | 8.96 log fluorescence intensity |
| CGGAAGTGTCGTAAACGTCCGATATCCGGTTCTTCTGTCTTGATTCGCTTGACGCTGCTG | 12.3 log fluorescence intensity |
| CCGAAGTGTCGTAAACGTCGGATATCCGGTTCTTCTGTCTTGATTCGCTTGACGCTGCTG | 12.6 log fluorescence intensity |
| GGAAAAAGGCCCAGGGTTACACCGGAAGTGGGCTTAGTCTTGATTCGCTTGACGCTGCTG | 11 log fluorescence intensity |

| Sequence | binding signal |
| --- | --- |
| TGTCGGGTAAGGGAATGTAGATCACGTGGATGAAAAGTCTTGATTCGCTTGACGCTGCTG | 8.97 log fluorescence intensity |
| CGGAAGTGTTGTAAACGTCGGATATCCGGTTCTTCTGTCTTGATTCGCTTGACGCTGCTG | 12 log fluorescence intensity |
| TAAAGGGAAGACGGTTGTGGTAGGTCCGGGTATTAAGTCTTGATTCGCTTGACGCTGCTG | 8.98 log fluorescence intensity |
| GTGTATAGGATCCCATCCAACACACGTGTTACAATGGTCTTGATTCGCTTGACGCTGCTG | 9.02 log fluorescence intensity |
| CGGAAGTGTCGTAAACGTCGGATATCCGGTTCATCTGTCTTGATTCGCTTGACGCTGCTG | 12.6 log fluorescence intensity |
| CGGAAGTGTCGTCAACGTCGGATATCCGGTTCTTCTGTCTTGATTCGCTTGACGCTGCTG | 12.6 log fluorescence intensity |
| GCTGCTGCGGTGCATACCCCACAGGATGTGACCCCGGTCTTGATTCGCTTGACGCTGCTG | 9.08 log fluorescence intensity |
| GTAAAAAGGCCCAGGGTAACACCGGAAGTGGGCTTAGTCTTGATTCGCTTGACGCTGCTG | 10.9 log fluorescence intensity |
| TACTAACTTATATATGCGAATGCACATGAATAGACCGTCTTGATTCGCTTGACGCTGCTG | 8.93 log fluorescence intensity |
| GATTTATTTCTGCCCTTATTCGCACGTGCCATAACAGTCTTGATTCGCTTGACGCTGCTG | 8.91 log fluorescence intensity |
| TGTCGGGCAAGGGAATGTAGATCACGTGAATGAAAAGTCTTGATTCGCTTGACGCTGCTG | 9.09 log fluorescence intensity |
| CAGCATAGGACTTCTTCCCTGAAGCAATAGATAACCGTCTTGATTCGCTTGACGCTGCTG | 8.97 log fluorescence intensity |
| TAAAGGGAAGACGGTTGTGGTAGTTCCGGGTTTTAAGTCTTGATTCGCTTGACGCTGCTG | 11.2 log fluorescence intensity |
| TGGAAGTGTCGTAAACGTCGGATATCCGGTTCTTCTGTCTTGATTCGCTTGACGCTGCTG | 12.5 log fluorescence intensity |
| CAGCATAGGACTTCTTCCCTGAAGCAGTTGATAACCGTCTTGATTCGCTTGACGCTGCTG | 8.98 log fluorescence intensity |
| TGGCGGGTAAGGGAATGTAGATCACGTGAATGAAAAGTCTTGATTCGCTTGACGCTGCTG | 8.95 log fluorescence intensity |
| GTGCATAGGATCCCATCCAACACACGTGTTAAAATGGTCTTGATTCGCTTGACGCTGCTG | 9 log fluorescence intensity |
| CGGAAGTGTCGTAAACGTCGGATATCCGGGTCTTCTGTCTTGATTCGCTTGACGCTGCTG | 11.9 log fluorescence intensity |
| TACTGACTTATATATGCTAATGCACATGAATAGACCGTCTTGATTCGCTTGACGCTGCTG | 8.92 log fluorescence intensity |
| TACTGACTTATATATCCGAATGCACATGAATAGACCGTCTTGATTCGCTTGACGCTGCTG | 9.23 log fluorescence intensity |
| TGTCGGGTAAGGGAATGTAGATCACGTGAATGATAAGTCTTGATTCGCTTGACGCTGCTG | 9.11 log fluorescence intensity |
